PubChem BioAssay (NCATS)
Records with an inconclusive call do not appear. The source made the active and inactive calls. The call rests on the fitted dose curve; in most records, active means well fitted curve in the direction sought with a large enough effect; inconclusive means small, poorly fitted or top-dose-only effect, or another doubt; inactive means no such curve, though single readings can be large; an effect the other way counts as inactive or inconclusive.

Assays:
[1] = Cellular Toxicity (caspase-3) Mesangial (AID 660); details: mesangial cells, normalized: DMSO 0%, 100 µM tamoxifen 100%; at 91.7 µM (top of the series);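 further: combined caspase 3 and 7 activity read by Caspase-Glo luminescence; cells exposed to compound for 16 h before the caspase read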
Outline: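 Mesangial cells, 1000/well, 5 h settle at 37 °C; compound 16 h, 37 °C; Caspase-Glo 3/7 reagent 20 min RT; luminescence. Norm.: DMSO = 0%, tamoxifen 100 uM = 100%. AC50, Hill fit.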

[2] = Cellular Toxicity (caspase-3) SK-N-SH (AID 661);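 further: 0% = DMSO basal and 100% = 10 µM staurosporine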
Outline: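 Human neuroblastoma SK-N-SH, 1500 cells/well, 5 hr pre-incubation, then compound 16 hr, 37 °C. Caspase-Glo 3/7 reagent, 1 hr RT, luminescence. Norm. to DMSO/10 uM staurosporine; Hill-fit AC50.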

[3] = Cellular Toxicity (caspase-3) H-4-II-E (AID 663); details: H-4-II-E rat hepatoma, scaled: DMSO 0%, 100 µM tamoxifen 100%; at 92.2 µM (top of the series)
Outline: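 Apoptosis induction is scored as increased luminescence from caspase 3/7 substrate cleavage in rat hepatoma H-4-II-E cells exposed to compound for 16 hr. Activity is scaled between DMSO and 100 uM tamoxifen.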

[4] = Cellular Toxicity (caspase-3) Hek293 (AID 664); details: HEK293 caspase-3 activation, DMSO = 0%, 100 µM tamoxifen = 100%; at 92.2 µM (top of the series);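 further: cells exposed to compound for 16 h at 37 °C before readout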
Outline: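 Cells plated, 5 hr at 37 °C; compounds added; 16 hr at 37 °C; Caspase-Glo 3/7 reagent, 20 min RT; luminescence read. Activation expressed relative to DMSO and 100 uM tamoxifen, AC50 by Hill model.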

[5] = Cellular Toxicity (caspase-3) N2a (AID 665);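 further: compound exposure lasted 16 h at 37 °C before readout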
Outline: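 N2a cells, 1500/well, 5 h settle at 37 °C; cpd 16 h, 37 °C; Caspase-Glo 3/7, 1 h RT; luminescence. Norm: DMSO = 0, 10 uM staurosporine = 100%. AC50, Hill fit.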

[6] = Cellular Toxicity (caspase-3) Renal Proximal Tubule (AID 667); details: Potency: caspase-3 activation;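 further: cells exposed to compound for 16 hours at 37 °C before detection; 0% = DMSO basal and 100% = 10 µM staurosporine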
Outline: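 Luminescent caspase 3/7 signal from peptide-aminoluciferin cleavage measures apoptosis in freshly isolated rat kidney proximal tubule cells after 16 h compound exposure. Concentration-response data are normalized to DMSO and 10 uM staurosporine, and AC50 values come from Hill equation fits.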

[7] = biological target: Cytochrome P450 3A4 (Homo sapiens) (UniProt P08684); test: qHTS Assay for Inhibitors and Substrates of Cytochrome P450 3A4 (AID 884); further: on the % scale 0 is the no-effect control and ±100 the full control effect; nearly all actives have a fitted effect of over 50% in size
Sequence of Cytochrome P450 3A4 (Homo sapiens) (P08684 whole entry, looked up): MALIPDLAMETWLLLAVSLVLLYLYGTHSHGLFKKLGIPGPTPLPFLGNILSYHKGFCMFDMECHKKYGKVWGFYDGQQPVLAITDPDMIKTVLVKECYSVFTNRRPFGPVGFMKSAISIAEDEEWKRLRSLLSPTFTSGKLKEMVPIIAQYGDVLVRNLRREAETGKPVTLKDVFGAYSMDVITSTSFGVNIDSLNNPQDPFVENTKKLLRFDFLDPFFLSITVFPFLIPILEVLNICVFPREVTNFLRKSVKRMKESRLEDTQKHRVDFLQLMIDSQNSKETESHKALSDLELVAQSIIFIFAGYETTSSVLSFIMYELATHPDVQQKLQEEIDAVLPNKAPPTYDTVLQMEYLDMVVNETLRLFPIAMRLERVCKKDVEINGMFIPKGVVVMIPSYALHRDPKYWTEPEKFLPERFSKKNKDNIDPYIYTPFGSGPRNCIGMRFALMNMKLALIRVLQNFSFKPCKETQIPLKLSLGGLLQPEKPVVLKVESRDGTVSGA
Outline: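 20 nM human CYP3A4 with 25 uM Luciferin-PPXE (at KM) in 200 mM KPO4, preincubated 10 min with compound; NADPH regeneration started a 60 min RT reaction. Luciferin detected by luminescence, normalized to 57 uM ketoconazole as full inhibition.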

[8] = Cell Viability - LYMP2-001 (AID 921);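 further: 0% = DMSO only and full inhibition = tetraoctylammonium bromide control wells; nearly all actives have a fitted effect of over 70% in size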
Outline: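 CellTiter-Glo luminescence (intracellular ATP) after 24 hr compound exposure at 37 C, 2500 lymphoblastoid cells/well in complete medium. AC50 fitted with standard Hill equation; tetraoctylammonium bromide positive control.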

[9] = MultiTox-Fluor Cytotoxicity Assay - LYMP1-001 - Dead Cells (AID 946)
Outline: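 In this qHTS, 15 uM tetraoctylammonium bromide defined 100% and DMSO defined basal activity. Lymphoblastoid cells (LYMP1-001, 2500 per well) received compound for 16 hr at 37 C before a fluorogenic dead-cell substrate readout at 485/520 nm.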

[10] = MultiTox-Fluor Cytotoxicity Assay - LYMP1-001 - Live Cells (AID 947);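 further: 0% = DMSO only and full inhibition = tetraoctylammonium bromide control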
[11] = Cell Viability - LYMP1-002 - Assay at 16 hr (AID 948);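 further: 0% = DMSO alone and full effect = 92 µM tetraoctylammonium bromide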
Outline: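 LYMP1-002 human lymphoblastoid cells, 2500/well; 5 hr 37 C; cpd 16 hr 37 C; CellTiter-Glo 30 min RT; luminescence (ATP). Concentration-response, Hill-fit AC50. Pos ctrl tetraoctylammonium bromide.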

[12] = MultiTox-Fluor Cytotoxicity Assay - LYMP1-002 - Live Cells (AID 955); further: on the % scale 0 is the no-effect control and ±100 the full control effect
Outline: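 Read-out is live-cell protease activity (cell-permeant GF-AFC substrate, fluorescence Ex/Em=405/510), where a decrease indicates acute toxicity. Human lymphoblastoid cells were treated 16 hours at 37 C in a concentration series, and AC50 values came from standard Hill modelling.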

[13] = MultiTox-Fluor Cytotoxicity Assay - LYMP1-002 - Dead Cells (AID 960); further: nearly all actives have a fitted effect of over 60% in size
Outline: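 LYMP1-002 cells 2500/well; 5 hr 37 C pre-incubation; compound 16 hr 37 C; MultiTox-Fluor reagent 60 min RT; dead-cell fluor Ex/Em 485/520. Norm. to DMSO (0%) vs 15 uM tetraoctylammonium bromide (100%); Hill AC50.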

[14] = MultiTox-Fluor Cytotoxicity Assay - LYMP1-003 - Dead Cells (AID 961); further: nearly all actives have a fitted effect of over 70% in size
Outline: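 Acute toxicity is scored as increased dead-cell protease activity in human lymphoblastoid LYMP1-003 cells after 16 h compound exposure in complete culture medium. Activity is normalized to DMSO basal and 15 uM tetraoctylammonium bromide as full response.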

[15] = MultiTox-Fluor Cytotoxicity Assay - LYMP1-003 - Live Cells (AID 962);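 further: cells exposed to compound for 16 hours at 37 °C; 0% = DMSO only and full loss = 92 µM tetraoctylammonium bromide; cytotoxic hits lower the live-cell protease signal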
Outline: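 qHTS, 1536-well; 2500 cells/well LYMP1-003; 5 hr 37 C settle; cpd 16 hr 37 C; MultiTox-Fluor reagent 60 min RT; live-cell protease fluor. 405/510; Hill-fit AC50; tetraoctylammonium bromide pos. ctrl.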

[16] = Cell Viability - LYMP1-003 - Assay at 24 hr (AID 963);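 further: plate controls were DMSO only for no effect and tetraoctylammonium bromide positive control for full effect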
Outline: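 Cells seeded at 2500/well, 5 hr at 37 C; compounds added; 24 hr at 37 C; CellTiter-Glo added, 30 min room temperature; luminescence read. Decrease in ATP taken as cytotoxicity, AC50 from Hill modelling.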

[17] = Cell Viability - LYMP1-003 - Assay at 40 hr (AID 964); further: on the % scale 0 is the no-effect control and ±100 the full control effect; nearly all actives have a fitted effect of over 60% in size
Outline: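 Cells were seeded at 2500 per well and incubated 5 hr at 37 C. Compounds were added across a concentration series and left 40 hr at 37 C. CellTiter-Glo was added for 30 min at room temperature before luminescence reading.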

[18] = Cell Viability - LYMP2-003 (AID 965);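 further: cells exposed to compounds for 24 h before reading; 0% = DMSO only and full effect = 92 µM tetraoctylammonium bromide; nearly all actives have a fitted effect of over 50% in size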
Outline: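 CellTiter-Glo luminescence (cellular ATP) after 24 h compound exposure at 37 C in complete medium; 2500 cells/well, 5 h settling beforehand. Concentration-response fitted to standard Hill equation for AC50. Tetraoctylammonium bromide served as positive control.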

[19] = Cell Viability - LYMP2-004 (AID 966);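 further: plate controls were DMSO only for no effect and tetraoctylammonium bromide control for full effect; nearly all actives have a fitted effect of over 65% in size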
Outline: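 Cells seeded 2500/well, rested 5 hr at 37 C, dosed across a concentration series, incubated 24 hr at 37 C, then CellTiter-Glo added for 30 min at room temperature and luminescence read. Hill fitting gave AC50.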

[20] = Cellular Toxicity (caspase-3) NIH 3T3 (AID 666);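 further: 0% = DMSO basal and 100% = 100 µM tamoxifen stimulation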
Outline: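 Luminescence from aminoluciferin released by caspase-3/7 cleavage of a peptide substrate served as read-out. Mouse fibroblast NIH 3T3 cells were exposed to compounds over a concentration range for 16 hours, and AC50 values came from standard Hill modelling.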

C=C(C)C(=O)OCC(C)C
inactive: caspase-3 activation [1] 1.08% | outcome [2] | caspase-3 activation [3] 0.664% | caspase-3 activation [4] -0.498% | outcome [5] | Potency [6] | Potency [7] | Potency [8] | outcome [9] | outcome [10] | outcome [11] | outcome [12] | outcome [13] | Potency [14] | Potency [15] | Potency [16] | Potency [17] | Potency [18]

CC#N
inactive: caspase-3 activation [1] 1.61% | outcome [2] | caspase-3 activation [3] 0.385% | caspase-3 activation [4] 1.27% | outcome [5] | Potency [6] | Potency [7] | Potency [8] | outcome [9] | outcome [10] | outcome [11] | outcome [12] | outcome [13] | Potency [14] | Potency [15] | Potency [16] | Potency [17] | Potency [18]

Clc1ccccn1
inactive: caspase-3 activation [1] 0.0313% | outcome [2] | caspase-3 activation [3] -0.264% | caspase-3 activation [4] 0.154% | outcome [5] | Potency [6] | Potency [7] | Potency [8] | outcome [9] | outcome [11] | outcome [12] | outcome [13] | Potency [14] | Potency [15] | Potency [16] | Potency [17] | Potency [18] | Potency [19]

[O-]/[N+](=N\O)c1ccccc1
inactive: caspase-3 activation [1] -1.07% | outcome [2] | caspase-3 activation [3] -1.1% | caspase-3 activation [4] 2.95% | outcome [5] | Potency [6] | Potency [8] | outcome [9] | outcome [10] | outcome [11] | outcome [12] | outcome [13] | Potency [14] | Potency [15] | Potency [16] | Potency [17] | Potency [18] | Potency [19]

CCCOCC(C)O (stereo not drawn)
inactive: caspase-3 activation [1] 0.289% | outcome [2] | caspase-3 activation [3] -0.784% | caspase-3 activation [4] -1.05% | outcome [20] | Potency [6] | Potency [7] | Potency [8] | outcome [9] | outcome [10] | outcome [11] | outcome [12] | outcome [13] | Potency [14] | Potency [15] | Potency [16] | Potency [17] | Potency [18] | Potency [19]

Nc1cc(Cl)c([N+](=O)[O-])cc1O
inactive: caspase-3 activation [1] -0.0539% | outcome [2] | caspase-3 activation [3] 1.74% | caspase-3 activation [4] 5.51% | outcome [5] | Potency [8] | outcome [9] | outcome [11] | outcome [12] | outcome [13] | Potency [14] | Potency [15] | Potency [16] | Potency [17] | Potency [18] | Potency [19]

C1CCC2OC2C1 (stereo not drawn)
inactive: caspase-3 activation [1] -0.0644% | outcome [2] | caspase-3 activation [3] -0.699% | caspase-3 activation [4] 1.05% | outcome [5] | Potency [6] | outcome [9] | outcome [10] | outcome [11] | outcome [12] | outcome [13] | Potency [14] | Potency [15] | Potency [16] | Potency [17] | Potency [18] | Potency [19]

ICCc1ccccc1
inactive: caspase-3 activation [1] 0.262% | outcome [2] | caspase-3 activation [3] 0.877% | caspase-3 activation [4] 3.13% | outcome [5] | Potency [6] | Potency [7] | outcome [9] | outcome [10] | outcome [11] | outcome [12] | outcome [13] | Potency [14] | Potency [15] | Potency [16] | Potency [17] | Potency [18] | Potency [19]

NC(=O)CCCCC(N)=O
inactive: caspase-3 activation [1] -0.354% | outcome [2] | caspase-3 activation [3] 0.202% | caspase-3 activation [4] -0.72% | outcome [20] | Potency [7] | Potency [8] | outcome [9] | outcome [11] | outcome [12] | outcome [13] | Potency [14] | Potency [15] | Potency [16] | Potency [17] | Potency [18] | Potency [19]

C=CC(=O)NC(C)C
inactive: caspase-3 activation [1] 1.12% | outcome [2] | caspase-3 activation [3] 0.575% | caspase-3 activation [4] 2.01% | outcome [20] | Potency [6] | Potency [7] | Potency [8] | outcome [9] | outcome [10] | outcome [11] | outcome [12] | outcome [13] | Potency [14] | Potency [15] | Potency [16] | Potency [17] | Potency [18] | Potency [19]

Nc1ccc([N+](=O)[O-])c(N)c1
inactive: caspase-3 activation [1] -0.0443% | outcome [2] | caspase-3 activation [3] -0.185% | caspase-3 activation [4] -0.316% | outcome [20] | Potency [6] | Potency [7] | Potency [8] | outcome [9] | outcome [10] | outcome [11] | outcome [12] | outcome [13] | Potency [15] | Potency [16] | Potency [17] | Potency [18]

Cc1ccccc1Br
inactive: caspase-3 activation [1] -0.877% | outcome [2] | caspase-3 activation [3] 0.309% | caspase-3 activation [4] -0.786% | outcome [20] | Potency [6] | Potency [7] | Potency [8] | outcome [9] | outcome [10] | outcome [11] | outcome [12] | Potency [14] | Potency [15] | Potency [16] | Potency [17] | Potency [18] | Potency [19]
